Test results reported in PubChem BioAssay AID1159580 (chemical genetic matrix, 2015).
Hit rate of the full screen: of about 5,500 compounds, about 2,000 (36%) were called active. Inconclusive results (about 18%) are left out. Rule as the data show it: active = normalized growth mostly below about 0.91 (no sharp cut-off); inconclusive = no clear call, values can overlap the other calls; inactive = mostly above about 0.92. This is one part of the list.

Assay: chemical genetic growth profiling, strain panel (AID 1159580);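 also: tested at 20 µM; growth read once vehicle control cultures reached saturation at 30 °C; 1 = growth at the plate median or of vehicle wells; lower values mean less growth of the strain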
Details: S. cerevisiae deletion strains, growth OD

Measured: normalized growth

CCN(CC)C(C)C(=O)N1c2ccccc2Sc2ccccc21 (stereo not given)
inactive: locus YAL013W, strain DEP1, hits give low values 1 | locus YAL040C, strain CLN3, hits give low values 1.02 | locus YCL061C, strain MRC1 (second series), hits give low values 1.01 | locus YDR363W, strain ESC2, hits give low values 1 | locus YER002W, strain NOP16, hits give low values 1.02 | locus YGR229C, strain SMI1, hits give low values 1.04 | locus YJR075W, strain HOC1, hits give low values 1.07 | locus YMR263W, strain SAP30, hits give low values 1.01 | locus YMR307W, strain GAS1, hits give low values 0.999 | locus YNL128W, strain TEP1, hits give low values 0.997 | locus YNL175C, strain NOP13, hits give low values 1.04 | locus YNL197C, strain WHI3, hits give low values 1.03 | locus YNL224C, strain SQS1, hits give low values 1.02 | locus YOR083W, strain WHI5 (second series), hits give low values 1.02 | locus YPL241C, strain CIN2, hits give low values 1.01
